Shown are actives, neighbours in structure and some others; about 3.9% of the full set was active somewhere.
Bead autofluor = counter-screen for toxin protease inhibitors: compound fluorescence. compound autofluorescence counterscreen, microsphere flow cytometry; hits give high values. fluorescence intensity (no concentration beside the values). 360,000 tested, 3.1% active. AID 624483; in the data active = fluorescence intensity above about 16000; inconclusive = no clear call, values can overlap the other calls
BoNT-A LC inh2 = BoNT A light chain protease inhibition. multiplex microsphere protease substrate cleavage, flow cytometry. inhibition, % at 10 µM. 360,000 tested, 0.17% active. AID 588499
BoNT F protease = blocks Botulinum neurotoxin F light chain protease; Multiplex microsphere protease cleavage assay, flow cytometry; inhibition, % at 10 µM; 360,000 tested, 0.22% active; in the data active = inhibition above about 35%, passing the limit was not always enough; inconclusive = no clear call, values can overlap the other calls
DUSP3 inh = blocks human VHR1 dual specificity phosphatase | P51452 | recombinant VHR phosphatase, pNPP absorbance | inhibition, % at 13.3 µM | 290,000 tested, 0.52% active | AID 1654; in the data active = inhibition above about 50%
SARS 3CLpro inh = SARS-CoV 3CLpro protease inhibition. P0C6X7. recombinant SARS-CoV 3CLpro, quenched FRET peptide cleavage. inhibition, % at 6 µM. 290,000 tested, 0.14% active. AID 1706; in the data active = inhibition above about 12%
Anthrax LF inh2 = anthrax lethal factor protease inhibition | AID 588501 | P15917 | inhibition, % at 10 µM | 360,000 tested, 0.12% active | multiplex microsphere protease cleavage assay, LF
Target sequence (P15917 whole entry, looked up): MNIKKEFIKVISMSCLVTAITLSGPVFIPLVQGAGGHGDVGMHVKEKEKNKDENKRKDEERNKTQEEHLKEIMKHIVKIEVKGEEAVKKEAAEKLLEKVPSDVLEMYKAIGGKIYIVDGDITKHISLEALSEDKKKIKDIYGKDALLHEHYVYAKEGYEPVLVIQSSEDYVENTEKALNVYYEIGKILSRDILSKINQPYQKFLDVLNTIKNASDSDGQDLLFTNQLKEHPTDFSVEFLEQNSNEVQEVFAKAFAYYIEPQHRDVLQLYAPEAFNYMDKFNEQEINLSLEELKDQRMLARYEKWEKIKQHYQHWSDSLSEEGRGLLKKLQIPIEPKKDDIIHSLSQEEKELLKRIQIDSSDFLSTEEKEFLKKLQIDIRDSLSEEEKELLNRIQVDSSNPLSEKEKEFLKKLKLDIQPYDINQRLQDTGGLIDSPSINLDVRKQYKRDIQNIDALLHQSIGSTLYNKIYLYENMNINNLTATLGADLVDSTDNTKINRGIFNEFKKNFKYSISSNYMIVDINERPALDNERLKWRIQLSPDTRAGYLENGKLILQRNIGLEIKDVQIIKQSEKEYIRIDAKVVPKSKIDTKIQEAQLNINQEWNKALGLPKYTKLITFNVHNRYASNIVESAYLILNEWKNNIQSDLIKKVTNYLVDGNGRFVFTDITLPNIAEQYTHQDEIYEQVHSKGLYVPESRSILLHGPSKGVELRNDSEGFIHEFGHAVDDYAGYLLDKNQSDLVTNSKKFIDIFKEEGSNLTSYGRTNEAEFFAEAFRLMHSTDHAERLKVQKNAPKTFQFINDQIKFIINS
Large screens that a line does not name were inactive. Cut-off read from the data, not from the text of the source, unless noted: active = inhibition above about 30%; inconclusive = no clear call, values can overlap the other calls; inactive = below that.

CC1(C)CC(=O)c2ccc(OCc3ccc([N+](=O)[O-])cc3)cc2O1	Bead autofluor inconclusive
N#CCCN1CCCN(CCC#N)CCN(CCC#N)CCCN(CCC#N)CC1	none
CCOC(=O)[C@@H]1[C@H]2COc3ccccc3[C@H]2N2C(=O)N(c3ccc(Br)cc3)C(=O)[C@]12C	none (no result: DUSP3 inh, SARS 3CLpro inh)
COc1ccc(CCN(C)C(=O)CSc2nccn2C)cc1OC	Bead autofluor 19523, BoNT-A LC inh2 inconclusive
Cc1ccc(C2=N/C(=C\c3cccs3)C(=O)N2Nc2ccccc2)cc1	BoNT-A LC inh2 120, BoNT F protease 51, Anthrax LF inh2 64
COCCNC(=O)C1(C)CCN(C(=O)c2ccc3ccccc3n2)C1 (stereo not drawn)	none (no result: DUSP3 inh, SARS 3CLpro inh)
Cc1ccc2[nH]c(=O)c(C(c3nnnn3CC3CCCO3)N3CCOCC3)cc2c1 (stereo not drawn)	Bead autofluor inconclusive
COc1ccc(NS(=O)(=O)c2cccc(C(=O)NCC(c3ccccc3OC)N3CCCC3)c2)cc1 (stereo not drawn)	none (no result: DUSP3 inh, SARS 3CLpro inh)
CCOC(=O)C1=NN(N=O)C2(CC(=O)N(c3cc(C)cc(C)c3)C2=O)C1 (stereo not drawn)	Bead autofluor 24546
COc1cccc(OC)c1C(=O)Nn1c(C2CCC2)nc2ccccc2c1=O	Bead autofluor 19169, BoNT-A LC inh2 inconclusive
CN(Cc1nc2ccccc2c(=O)[nH]1)C(=O)c1ccc(S(=O)(=O)N(C)C)cc1	Bead autofluor 20390
COc1ccc(C(CNC(=O)c2cccc(S(=O)(=O)NCc3ccccc3)c2)N2CCOCC2)cc1 (stereo not drawn)	Bead autofluor inconclusive, BoNT F protease inconclusive (no result: DUSP3 inh, SARS 3CLpro inh)
Cc1cn2c(-c3ccncc3)nnc2s1	none
Cn1c(=O)c2c(nc(NCc3ccc4c(c3)OCO4)n2Cc2ccc(F)cc2)n(C)c1=O	Bead autofluor 18743
Cc1nn2c(C)nc3sc4c(c3c2nc1=O)CC(C)(C)OC4	Bead autofluor 25222
O=C(Nc1ccc(N2CCOCC2)nc1)c1ccc(Cl)cc1	Bead autofluor 22714
Clc1ccc(Cn2c(-c3cccnc3Cl)nc3ccccc32)c(Cl)c1	Bead autofluor 21985, BoNT-A LC inh2 inconclusive
COc1cccc(C2NC(=O)NC(C)=C2C(=O)Nc2cc(OC)ccc2OC)c1 (stereo not drawn)	Bead autofluor 17900
Cc1cccc(N2CCN(C(=O)CSCc3c(C)noc3C)CC2)c1C	Bead autofluor 23925
CC1=CC2=NC(=O)CC(C)(C(=O)N(CC(=O)NC(C)(C)C)C3CCCC3)N2C=C1 (stereo not drawn)	none
COc1ccccc1/C=C/C(=O)NNC(=O)c1cccs1	none
CC(C)C(=O)Nc1ccnc(-c2cccnc2)n1	Bead autofluor 22732
COc1ccc(CCN(C)C(=O)CSc2ncnc3sccc23)cc1OC	none
Cc1ccsc1C(=O)NC(C)c1ccc2c(c1)OCO2 (stereo not drawn)	Bead autofluor 22863
O=[N+]([O-])c1cc(/C=N/O)ccc1SCc1ccccc1	Bead autofluor 22700, BoNT-A LC inh2 inconclusive
CC(C)N(Cc1cc2ccccc2[nH]c1=O)C(=O)c1cccnc1	none
Cc1cc(NC(=O)COC(=O)c2c(C)nn(Cc3ccccc3Cl)c2Cl)no1	Bead autofluor 24183
COc1ccc(NC(=S)NCCc2ccccc2OC)c(OC)c1	Bead autofluor 16398
CN(C(=O)COC(=O)c1cc([N+](=O)[O-])ccc1N1CCCC1)C1CCS(=O)(=O)C1 (stereo not drawn)	DUSP3 inh 51
Cc1ccc(CNC(=O)c2cccc(-n3cnnn3)c2)cc1	Bead autofluor 23751
C=CCn1c(Cc2cccs2)nnc1SCC(=O)Nc1cccc(OC)c1	Bead autofluor 16319
COc1ccc(C2=NN(C(=O)CN3CCCCC3)C(c3ccc(OC)cc3)C2)cc1 (stereo not drawn)	BoNT-A LC inh2 inconclusive, BoNT F protease inconclusive
Cc1cc(C)cc(NCCC#N)c1	none
CC(NC(=O)c1ccc(C(C)(C)C)cc1)C(=O)O (stereo not drawn)	Bead autofluor 21690
Clc1ccc(Cn2c(-c3cccnc3Cl)nc3ccccc32)cc1	none
O=C(CCCn1c(=S)[nH]c2ccsc2c1=O)NCc1ccco1	Bead autofluor 19127
Cc1oc2nc(SCC(=O)NCCCO)nc(N)c2c1C	Bead autofluor 22217
COc1ccc(CNC(=O)C2CCN(C(=O)N(C)C)CC2)c(OC)c1	Bead autofluor 16860, BoNT-A LC inh2 inconclusive
CCC1Cc2[nH]c(=S)[nH]c(=O)c2C(c2ccc(F)cc2)O1 (stereo not drawn)	none (no result: DUSP3 inh, SARS 3CLpro inh)
CCN(CC)S(=O)(=O)c1ccc(OCC(=O)NC(=O)Cc2ccccc2)c([N+](=O)[O-])c1	none (no result: DUSP3 inh, SARS 3CLpro inh)
COc1ccc(CCN2CC(C(=O)NCc3ccco3)CC2=O)cc1OC (stereo not drawn)	Bead autofluor 16739
COc1ccccc1-c1nnc(SCC(=O)NCc2cccs2)n1N	none
CC(=O)COC(=O)CCc1nc2ccccc2[nH]c1=O	none
O=C(O)c1ccccc1C(=O)Nc1ccccn1	Bead autofluor 23171
CCCCC[C@@H](/C=C/C1C(=O)C=C[C@H]1C/C=C\CCCC(=O)O)OC(C)=O (stereo partly drawn)	none (no result: DUSP3 inh, SARS 3CLpro inh)
CN(Cc1ccccc1F)c1cc2c(c3c1ccn3C)C1CCC2C1 (stereo not drawn)	none (no result: DUSP3 inh, SARS 3CLpro inh)
COc1ccc(-n2nc(C(=O)NCC(=O)N3CCN(c4ccccn4)CC3)c3ccccc3c2=O)cc1	Bead autofluor 22175, BoNT-A LC inh2 inconclusive
COc1ccccc1N(C(=O)CNC(=O)c1ccco1)C(C(=O)NCC1CCCO1)c1ccccc1 (stereo not drawn)	none
COc1ccc2oc(=O)c(C(=O)NCC3CCCO3)cc2c1 (stereo not drawn)	none
COc1ccc(OC)c(C2=NOC(C(=O)NCC3CCCO3)C2)c1 (stereo not drawn)	none
COc1ccc(-n2nc3c(c2NC(=O)c2ccc4c(c2)OCO4)CS(=O)(=O)C3)cc1	none
N#Cc1cccc(NC(=O)COc2ccc(-n3ccnc3)cc2)c1	Bead autofluor 23571
Cc1cccc(N2CCN(C(=O)c3ccc4c(c3)NC(=O)C(CSCc3cccc(F)c3)N4)CC2C)c1 (stereo not drawn)	none
Cc1ccc(NS(=O)(=O)c2cc(NC(=O)c3ccc4c(c3)NC(=O)CS4)ccc2C)c(C)c1	none
Cn1c(C=O)c(C#CC(C)(C)O)c2ccccc21	none (no result: DUSP3 inh, SARS 3CLpro inh)
CN1CCN(NC(=O)CN2C(=O)S/C(=C\c3c(Cl)cccc3Cl)C2=O)CC1	none
O=c1ncn(-c2ccccc2F)c2ncccc12	Bead autofluor 21215
CCOC(=O)c1ccccc1NC(=O)CSc1nnc(Cc2cccn2C)n1-c1ccc(F)cc1	Bead autofluor 23284
O=C(c1cc2c(s1)-c1ccccc1S(=O)(=O)C2)N1CCN(Cc2ccccc2)CC1	none
CCN(CC)c1ccc2cc(-c3nc4ccccc4[nH]3)c(=O)oc2c1	BoNT-A LC inh2 33, BoNT F protease 59
CSc1ccccc1NC(=O)C1=CC(c2cccs2)=NS(=O)(=O)N1C	none
COc1ccc(CN2CC[C@H]3C=CC[C@@H](C(=O)Nc4ccc(Cl)c(C(F)(F)F)c4)[C@H]3C2=O)cc1OC	none (no result: DUSP3 inh, SARS 3CLpro inh)
COc1ccc(-c2noc(-c3csc([C@@H]4O[C@H](CO)[C@H](O)[C@H](O)[C@H]4O)n3)n2)cc1OC	none (no result: DUSP3 inh, SARS 3CLpro inh)
Cc1nc(CC(=O)c2ccc(O)c(C)c2O)cs1	none
CCCCc1cc(=O)oc2cc(C)cc(OCC(=O)O)c12	Bead autofluor 21248, BoNT-A LC inh2 inconclusive
CC1=NN(c2ccc(Cl)cc2)C(=O)C1	none
